# Rows were chosen to be rich in hits. Some 3.8% of all compounds tested hit in one or more screens of this group.
# ATXN viability: Viability Counterscreen for Primary qHTS for Inhibitors of ATXN expression | actives 0.49% (n = 400,000) | Potency, µM (top dose mostly 56.7 µM), actives largely listed as cytotoxic | S2 cells (HEK-293 line with an ATXN2-luciferase reporter) viability, CellTiter-Fluor protease fluorescence, 24 h | AID 651635, 2014; note: nearly all actives have a fitted effect of over 40% in size
# ATXN2 expr inh: Primary qHTS for Inhibitors of ATXN expression. HEK-293 ATXN2-luciferase reporter, luminescence, 24 h. Potency, µM (top dose mostly 57 µM), without a hit: at the highest dose activity change, negative = inhibition, actives largely listed as inhibitors. actives 0.72% (n = 360,000). AID 1745845, 2022; note: % is set by controls: 0 for no effect and ±100 for the full control effect; nearly all actives have a fitted effect of over 55% in size
#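 ATXN2-luciferase reporter cells (luciferase flanked by upstream and downstream ATXN2 gene portions) were treated 24 h at 37 °C with compounds at up to 57 uM. SteadyGlo luminescence gave expression; GF-AFC fluorescence gave viability.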
# HepG2 viability: qHTS for Inhibitors of TGF-b: Cytotox Counterscreen. HepG2 CAGA-GFP viability, ATP luminescence, 18 h. Potency, µM (titrated, usually from 46.1 µM), for inactives: at the highest dose activity change, negative = cytotoxicity, hits mostly cytotoxic. actives 0.76% (n = 410,000)
#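 HepG2 CAGA-GFP cells (1000/well, DMEM with 1% FBS) received compound, then TGF-beta at 500 pg/mL final, and were incubated 18 hours at 37 degrees C. Viability was read by CellTiter-Glo luminescence. Media-only wells were set as complete cell-killing and DMSO as no toxicity.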
# HT1080NT lethal: qHTS for induction of synthetic lethality in tumor cells producing 2HG: qHTS for the HT-1080-NT fibrosarcoma cell line; HT-1080-NT fibrosarcoma viability, CellTiter-Glo ATP luminescence, 48 h; Potency, µM (highest dose often 46.1 µM), without a hit: at the highest dose activity, negative = less viability, actives largely listed as cytotoxic; actives 1.6% (n = 360,000); AID 686970, 2013;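 note: NT is the 2HG producing partner of a matched IDH1 knockdown line; 0% = DMSO-treated cells and -100% = media-only wells without cells; nearly all actives have a fitted effect of over 55% in size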
#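 Fibrosarcoma NT cells, 750 per well in 5% FBS RPMI, were exposed to compound for 48 hours. Viability: CellTiter-Glo luminescence.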
# TGFb SMAD3 inh: qHTS for Inhibitors of TGF-b; Potency, µM (highest dose often 46.1 µM), without a hit: top-dose activity, negative = inhibition, usual class: inhibitors; actives 1.2% (n = 410,000); AID 588855, 2011; HepG2 CAGA-GFP TGF-b/SMAD3 reporter, GFP fluorescence, 18 h; TGF-beta stimulated, 500 pg/mL final; note: % is set by controls: 0 for no effect and ±100 for the full control effect; nearly all actives have a fitted effect of over 65% in size
#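 HEPG2 CAGA-GFP, 1000 cells/well; 2 h settle, 37 C; cpd via pin tool; TGF-b 500 pg/mL final; 18 h, 37 C; GFP imaging ex488/em500-530; %Activity normalised to -TGF-b and +DMSO controls; CRC fit, curve class.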
# HT1080 IDH1KD tx: qHTS for induction of synthetic lethality in tumor cells producing 2HG: qHTS for the HT-1080-IDH1KD cell line | Potency, µM (titrated, usually from 46.1 µM), without a hit: top-dose activity, negative = toxicity, most hits filed as cytotoxic | HT-1080 IDH1 knockdown viability, ATP luminescence, 48 h | actives 2% (n = 360,000);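 note: 0% = DMSO wells and -100% = cell-free medium wells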
#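 After a 2 h attachment period, IDH1KD HT-1080 cells took pin-transferred compound for 48 h at 37 °C; ATP-based luminescence after 10 min room-temperature reagent incubation reported viability.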
# The depositor's hits bear a star; i = inactive; ? = inconclusive; . = no result shown; ! = not confirmed by another sample; [ ] = another dose, or the depositor's remark. Calls come from the whole dose curve; as a rule, active = well fitted curve in the direction sought with a large enough effect; inconclusive = small, poorly fitted or top-dose-only effect, or another doubt; inactive = no such curve, though single readings can be large; an effect the other way counts as inactive or inconclusive. Potency is the fitted concentration of half-maximal effect.
SMILES,ATXN viability,ATXN2 expr inh,HepG2 viability,HT1080NT lethal,TGFb SMAD3 inh,HT1080 IDH1KD tx
CCCS(=O)(=O)NCc1c(C)ncc2c1CCN(C(=O)c1ccc(Cl)cc1)C2,i,.,.,.,.,.
O=S(=O)(c1cccc(Cl)c1)N1CCN(c2nc(-c3cccs3)nc3ccccc23)CC1,.,.,35%,?,8%,2%
Cc1ccc(-c2nc(NCc3ccco3)c3ccccc3n2)cc1,i,.,-49%,?,?,-15%
OC[C@H]1O[C@@H](n2cnc3c(Nc4ccccc4)ncnc32)[C@H](O)[C@@H]1O,i,37%,-10%,0%,-6%,-9%
COC(=O)c1cccc(Nc2nn3c(=O)c4cc5c(cc4nc3s2)OCO5)c1,i,2%,-3%,.,-9%,.
Cc1ncc2c(c1CNS(=O)(=O)c1cccs1)CCN(C(=O)/C=C/c1cc(F)cc(F)c1)C2,i,.,.,.,.,.
CCC1C(=O)NCCN1Cc1ccc2c(c1)CN(Cc1cccn1-c1ccc(Cl)cn1)CCO2 (stereo not drawn),i,.,.,.,.,.
COc1ccc2c(c1)[nH]c1c(N3CCN(Cc4ccc5c(c4)OCO5)CC3)ncnc12,10µM*,14µM*,-53%,-19%,20µM*,?
CC(=O)Nc1cccc(-c2ccnc3c2CC(C)(C(=O)Nc2cccc(OC(F)(F)F)c2)O3)c1 (stereo not drawn),?,?,-51%,9.2µM*,14µM*,?
CC(=O)c1nnn(-c2nc(C#N)nc(N3CCOCC3)n2)c1C,.,.,20%,.,8%,.
CC(=O)Nc1nonc1-c1nc2ccccc2n1Cc1nnc(C)o1,i,8%,1%,-5%,5%,7%
CCN1CCN(Cc2ccc(NC(=O)c3cc(NC(=O)C(=O)c4c[nH]c5ccccc45)cc(OC)c3)cc2C(F)(F)F)CC1,16µM*,14µM*!,11µM*!,16µM*,?,?
CCN(Cc1ccncc1)Cc1ccc2c(c1)CN(C(=O)c1cccc(-n3nc(C)cc3C)c1)CCO2,i,.,.,.,.,.
O=C1/C(=C/c2ccc(N3CCCC3)cc2)NC(=S)N1C1CC1,i,16%,-26%,6.3µM*,43%,7.9µM*
CCN1C(=O)C(O)(C2COC(C)(C)CC2=O)c2cc(Br)ccc21 (stereo not drawn),i,-17%,-40%,16µM*,?,?
COc1ccccc1C1CCN(Cc2ccccc2)CC1,i,?,-14%,1%,0%,-13%
COc1ccc(-n2nc3c(N4CCC(C(=O)NCc5ccccc5C)CC4)nnc(C)c3c2C)cc1,i,-5%,-5%,15µM*,?,16µM*
Nc1c(-c2nc(-c3cccs3)no2)nnn1-c1cccc(F)c1,i,57%,6%,.,7%,.
CSC1=NC(C)(C)C=C(/C=C/c2ccc(Cl)cc2)N1,?,?,-19%,23µM*,?,?
CCOC(=O)c1cccc2c1-c1ccccc1/C2=N/O,i,-24%,-39%,?,?,?
C(=C\c1nc2ccccc2o1)/c1ccc2c(c1)OCO2,.,.,2%,.,-2%,.
COc1ccc(Nc2nc(-c3sc(C)nc3C)cs2)cc1,?,.,-38%,5.2µM*,?,3.7µM*
COc1ccc(OCc2cc(/C=N\NC(=O)c3ccccc3)ccc2OC)cc1,i,3%,4%,6.5µM*,-26%,9.2µM*
CN(C)CCNc1nc2sc3c(c2c(=O)n1-c1ccc(F)cc1)CCCCC3,i,-1%,-23%,23µM*,?,?
CCOc1ccc(Nc2oc(/C=C/c3cc(OC)c(OC)c(OC)c3)nc2C#N)cc1,.,.,0%,.,2%,.
SMILES,ATXN viability,ATXN2 expr inh,HepG2 viability,HT1080NT lethal,TGFb SMAD3 inh,HT1080 IDH1KD tx
O=C(NCC1CN(c2ccc(N3CCOCC3=O)cc2)C(=O)O1)c1ccc(Cl)s1 (stereo not drawn),i,-20%,.,.,.,.
Cc1nc(N/N=C/c2ccc(O)cc2O)cc(N2CCOCC2)n1,i,?,-39%,?,38%,4.1µM*
CC(C)C[C@H]1CNC(=S)N1C[C@H]1CCCN1C[C@H](Cc1ccccc1)N1C[C@H](Cc2ccc(O)cc2)N(CC2CCCCC2)C1=S,?,?,-38%,15µM*,11µM*,16µM*
CCN(CC)S(=O)(=O)c1ccc2[nH]cc(C(=O)NCCC3=CCCCC3)c(=O)c2c1,?,-27%,-44%,?,?,23µM*
COc1ccc2c(c1)Cc1sc(NC(=O)c3ccc(Cl)cc3)nc1-2,.,.,-14%,.,-8%,.
CC(C)(C)NC(=O)NC(=O)COC(=O)c1cccc(NS(=O)(=O)c2ccc(F)c(F)c2)c1,i,1%,-7%,-23%,0%,-16%
Cc1cccc(NC(=S)NC(=O)/C=C/c2ccco2)c1,i,8%,-10%,?,-11%,?
Nn1cnnc1N/N=C/c1cccc(Cl)c1Cl,i,-19%,i,?,?,18µM*
CN1/C(=C\C(=O)c2ccco2)C(C)(C)c2ccccc21,i,-19%,-31%,?,?,10µM*
O=C(Nc1ccccc1)Nc1cc(OCC(F)(F)F)cc(OCC(F)(F)F)c1,i,-10%[11.3 µM],11µM*,6.5µM*,?,7.3µM*
O=C(CCc1nc2ccccc2c(=O)[nH]1)NCc1ccco1,i,-11%,-4%,-22%,-4%,-24%
CC(Oc1ccccc1)C(=O)N[C@@H]1C(=O)N2C(C(=O)O)C(C)(C)S[C@H]12 (stereo partly drawn),.,.,16%,.,10%,.
Nc1cc(N)[nH]c(=S)n1,.,.,-1%,.,9%,.
O=C(Nc1cc(C(=O)N2CCN(CCO)CC2)c2c(c1)ncn2C1CCCC1)c1ccccc1,i,.,.,.,.,.
N#Cc1c([N+](=O)[O-])cc([N+](=O)[O-])cc1S(=O)(=O)Cc1ccccc1,32µM*,?,10µM*,21µM*,4µM*,2.9µM*
CCN(C(=O)CCc1nc(-c2ccc(C)cc2)no1)c1cccc(Cl)c1,i,13%,-2%,.,13µM*,.
O=S1(=O)CCC(NC(=S)SCCOc2ccccc2)C1 (stereo not drawn),?,-18%,-40%,-24%,20µM*,-16%
CC(O)(c1cccc(F)c1)c1nc(-c2cccc(F)c2)cs1 (stereo not drawn),i,-2%,-50%,?,7.9µM*,?
Cc1c(Cc2ccccc2)sc(NC(=O)/C=C/c2cccc3ccccc23)c1C(N)=O,i,-33%,-2%,13µM*,-20%,33µM*
COC(=O)C1=C[C@@H](C(=O)OC)C2C3=C(C(=O)[C@@]2(C)NC(=O)c2ccccc2)[C@H](C)n2c(=O)n(C)c(=O)n2[C@@H]3C1 (stereo partly drawn),.,.,2%,.,-18%,.

# Source: PubChem BioAssay (National Center for Advancing Translational Sciences (NCATS))
